# The panel holds about 79,000 compounds, 15% with a hit somewhere; the sample as a whole holds those more often. Calls of active or inactive are those of the source. Cut-off read from the data, not from the text of the source: active = growth inhibition above about 70%; inactive = the rest. Where a SMILES comes first, the peptide text is derived from it. [ ]: non-standard residue; d: D form. The star is where a group is joined. ξ: configuration not given here. Tos = Cc1ccc(S(=O)(=O)*)cc1; ξY = NC(Cc1ccc(O)cc1)C(=O)O
# Test: NCI Yeast Anticancer Drug Screen. Data for the mec2-1 strain (AID 157)
# Conditions: S. cerevisiae mec2-1 strain, at 50.0 µM, stronger effect = higher value
# Outline: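 mec2-1 yeast strain, carrying an alteration in DNA damage repair or cell cycle control, was exposed to compounds; growth inhibition was measured relative to vehicle-treated controls.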
row,SMILES,growth inhibition
1,CC(C)(C)C1CC[C@H]2c3c([nH]c4ccc(Br)cc34)[C@H]3C(=O)N(c4ccccc4)C(=O)[C@H]3[C@H]2C1 (stereo not given in full),-2.7% (inactive)
2,O=C(/C=C/c1ccccc1)OCCCl,-15.1% (inactive)
3,Cn1cccc1/C=N/N=C(/N)NO,-9.85% (inactive)
4,COc1ccc2ccccc2c1I,1.4% (inactive)
5,O=C1C(CO)=C[C@@H](O)[C@H]2O[C@@H]12,1.5% (inactive)
6,CCOC(CNCCC(=O)OC)OCC,-59.2% (inactive)
7,CCCCNc1nc2ccccc2c2c1ncn2CC(C)C,34.5% (inactive)
8,CC1CCOC(C)(Cc2ccccc2)O1 (stereo not given),-3.05% (inactive)
9,CC(=O)c1c(O)ccc2c(C)cc(=O)oc12,18.8% (inactive)
10,O=C1NC2(CCN(CCCC3(c4ccc(F)cc4)OCCO3)CC2)Oc2ccccc21,-35.7% (inactive)
11,CCOP(=O)(OCC)OC1CC(n2cnc3c(N(CC)CC)ncnc32)OC1CO[Si](C)(C)C(C)(C)C (stereo not given),8.65% (inactive)
12,CC(=O)/C=C1/NC(C(=O)c2ccccc2)=CNC1c1ccccc1 (stereo not given),3.75% (inactive)
13,CCOC(=O)c1c(NCc2ccccc2)n(-c2ccccc2)c(=S)n(-c2ccccc2)c1=O,-6.8% (inactive)
14,CCOC(=O)C1(C)CCCc2sc(N)c(C#N)c21 (stereo not given),-7.55% (inactive)
15,Nc1c(O)cccc1C(=O)O,-9.9% (inactive)
16,Cc1cc(C)c(C2CC(O)C(CO)O2)cc1C (stereo not given),-20.9% (inactive)
17,Nc1ccc(S(=O)(=O)NCCS(=O)(=O)O)cc1,4.25% (inactive)
18,Cc1nn(C(=O)c2ccncc2)c2c1C(c1ccccc1)SC(N)=N2 (stereo not given),-20.1% (inactive)
19,CCC(C(C)O)[N+](=O)[O-] (stereo not given),-1.1% (inactive)
20,CCN(CC)CCNc1c2ccc(Cl)cc2nc2c1c(C)nn2C,9.15% (inactive)

row,SMILES,growth inhibition
1,ClC(Cl)(Cl)SSC(=Nc1ccccc1)SSC(Cl)(Cl)Cl,21.4% (inactive)
2,CC1CN=C(c2c(O)ccc3ccccc23)S1 (stereo not given),31.5% (inactive)
3,CCc1c(C)c(C#N)c(=S)n(C2OC(COC(C)=O)C(OC(C)=O)C(OC(C)=O)C2OC(C)=O)c1-c1ccccc1 (stereo not given),13.1% (inactive)
4,O=C1NC(CO)C(=O)NC1CO (stereo not given),-4.4% (inactive)
5,CCCCC(CCCC)(C(=O)NC)c1ccccc1,6.65% (inactive)
6,CN(C)CCC(CCN(C)C)=NOC(=O)c1ccccc1,-20.2% (inactive)
7,COC(=O)C(Cc1ccc(O)cc1)NC(=O)CNS(=O)(=O)c1ccc(C)cc1 (stereo not drawn) (Tos-Gly-[ξY]-OMe),-4.1% (inactive)
8,C/C(=N/O)c1ccc(O)cc1O,-1.2% (inactive)
9,Cc1cc(Cl)ccc1NC(N)=O,-20.3% (inactive)
10,O=C(OCC1OC(Br)CC(OC(=O)c2ccc([N+](=O)[O-])cc2)C1OC(=O)c1ccc([N+](=O)[O-])cc1)c1ccc([N+](=O)[O-])cc1 (stereo not given),9.95% (inactive)
11,CCCCCCCCOC(=O)C(C)OC(C)=O (stereo not given),2.05% (inactive)
12,CN(C)Cn1c2ccccc2c2ccccc21,-1.1% (inactive)
13,NCCCn1c2ccccc2c2cnccc21,4.15% (inactive)
14,[N-]=[N+]=Nc1ccccc1Oc1ccccc1,-18.1% (inactive)
15,COc1ccccc1NC(=O)C(CC(C(=O)Nc1ccccc1OC)/C(C)=N/Nc1ccc([N+](=O)[O-])cc1[N+](=O)[O-])/C(C)=N/Nc1ccc([N+](=O)[O-])cc1[N+](=O)[O-] (stereo not given),4.95% (inactive)
16,CC(=O)C1C(=O)C(=O)N(c2ccc(S(N)(=O)=O)cc2)C1=O (stereo not given),1.3% (inactive)
17,CC(C)OCC(O)CNCCN (stereo not given),-20.9% (inactive)
18,CCOC(=O)C/C(C)=N\NS(=O)(=O)c1ccc([N+](=O)[O-])cc1,-16.5% (inactive)
19,Cc1cc(-n2cnc3c(Cl)ncnc32)ccc1N,5.3% (inactive)
20,CCOC(=O)CNc1nc(Cl)nc(NCC(=O)OCC)n1,-4.6% (inactive)

# Test: NCI Yeast Anticancer Drug Screen. Data for the sgs1 mgt1 strain (AID 161);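 note: 0% = growth of cultures given vehicle only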
# Conditions: S. cerevisiae sgs1 mgt1 strain, at 50.0 µM, stronger effect = higher value
# Outline: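 Yeast cells carrying a defined DNA-repair defect were exposed to test compounds. Growth inhibition was measured relative to vehicle-treated controls.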
row,SMILES,growth inhibition
1,CC(C)(C)C1CC[C@H]2c3c([nH]c4ccc(Br)cc34)[C@H]3C(=O)N(c4ccccc4)C(=O)[C@H]3[C@H]2C1 (stereo not given in full),27.2% (inactive)
2,O=C(/C=C/c1ccccc1)OCCCl,-17.9% (inactive)
3,Cn1cccc1/C=N/N=C(/N)NO,-13.7% (inactive)
4,COc1ccc2ccccc2c1I,2.75% (inactive)
5,O=C1C(CO)=C[C@@H](O)[C@H]2O[C@@H]12,12.6% (inactive)
6,CCOC(CNCCC(=O)OC)OCC,-23.4% (inactive)
7,CCCCNc1nc2ccccc2c2c1ncn2CC(C)C,14.1% (inactive)
8,CC1CCOC(C)(Cc2ccccc2)O1 (stereo not given),-6.9% (inactive)
9,CC(=O)c1c(O)ccc2c(C)cc(=O)oc12,7.4% (inactive)
10,O=C1NC2(CCN(CCCC3(c4ccc(F)cc4)OCCO3)CC2)Oc2ccccc21,-1.15% (inactive)
11,CCOP(=O)(OCC)OC1CC(n2cnc3c(N(CC)CC)ncnc32)OC1CO[Si](C)(C)C(C)(C)C (stereo not given),54% (inactive)
12,CC(=O)/C=C1/NC(C(=O)c2ccccc2)=CNC1c1ccccc1 (stereo not given),20.6% (inactive)
13,CCOC(=O)c1c(NCc2ccccc2)n(-c2ccccc2)c(=S)n(-c2ccccc2)c1=O,0.6% (inactive)
14,CCOC(=O)C1(C)CCCc2sc(N)c(C#N)c21 (stereo not given),-11.1% (inactive)
15,Nc1c(O)cccc1C(=O)O,-4.45% (inactive)
16,Cc1cc(C)c(C2CC(O)C(CO)O2)cc1C (stereo not given),-10.1% (inactive)
17,Nc1ccc(S(=O)(=O)NCCS(=O)(=O)O)cc1,-36.8% (inactive)
18,Cc1nn(C(=O)c2ccncc2)c2c1C(c1ccccc1)SC(N)=N2 (stereo not given),18.9% (inactive)
19,CCC(C(C)O)[N+](=O)[O-] (stereo not given),10% (inactive)
20,CCN(CC)CCNc1c2ccc(Cl)cc2nc2c1c(C)nn2C,18.9% (inactive)

row,SMILES,growth inhibition
1,ClC(Cl)(Cl)SSC(=Nc1ccccc1)SSC(Cl)(Cl)Cl,51.6% (inactive)
2,CC1CN=C(c2c(O)ccc3ccccc23)S1 (stereo not given),79.8% (active)
3,CCc1c(C)c(C#N)c(=S)n(C2OC(COC(C)=O)C(OC(C)=O)C(OC(C)=O)C2OC(C)=O)c1-c1ccccc1 (stereo not given),37.6% (inactive)
4,O=C1NC(CO)C(=O)NC1CO (stereo not given),-12.2% (inactive)
5,CCCCC(CCCC)(C(=O)NC)c1ccccc1,-4.5% (inactive)
6,CN(C)CCC(CCN(C)C)=NOC(=O)c1ccccc1,10.1% (inactive)
7,COC(=O)C(Cc1ccc(O)cc1)NC(=O)CNS(=O)(=O)c1ccc(C)cc1 (stereo not drawn) (Tos-Gly-[ξY]-OMe),19.9% (inactive)
8,C/C(=N/O)c1ccc(O)cc1O,3.65% (inactive)
9,Cc1cc(Cl)ccc1NC(N)=O,5.15% (inactive)
10,O=C(OCC1OC(Br)CC(OC(=O)c2ccc([N+](=O)[O-])cc2)C1OC(=O)c1ccc([N+](=O)[O-])cc1)c1ccc([N+](=O)[O-])cc1 (stereo not given),18.1% (inactive)
11,CCCCCCCCOC(=O)C(C)OC(C)=O (stereo not given),2.3% (inactive)
12,CN(C)Cn1c2ccccc2c2ccccc21,3.9% (inactive)
13,NCCCn1c2ccccc2c2cnccc21,2.15% (inactive)
14,[N-]=[N+]=Nc1ccccc1Oc1ccccc1,5.15% (inactive)
15,COc1ccccc1NC(=O)C(CC(C(=O)Nc1ccccc1OC)/C(C)=N/Nc1ccc([N+](=O)[O-])cc1[N+](=O)[O-])/C(C)=N/Nc1ccc([N+](=O)[O-])cc1[N+](=O)[O-] (stereo not given),19.6% (inactive)
16,CC(=O)C1C(=O)C(=O)N(c2ccc(S(N)(=O)=O)cc2)C1=O (stereo not given),7.6% (inactive)
17,CC(C)OCC(O)CNCCN (stereo not given),-7.9% (inactive)
18,CCOC(=O)C/C(C)=N\NS(=O)(=O)c1ccc([N+](=O)[O-])cc1,8.85% (inactive)
19,Cc1cc(-n2cnc3c(Cl)ncnc32)ccc1N,0.95% (inactive)
20,CCOC(=O)CNc1nc(Cl)nc(NCC(=O)OCC)n1,-0.05% (inactive)

# Reference: PubChem BioAssay (NCI)
